# Pf apPOL inh = Pf-apPOL DNA polymerase inhibition | Recombinant Pf-apPOL, molecular beacon fluorescence, 1.5 h | inhibition, % at 10 µM | 210,000 tested, 0.25% active | AID 1794808
# mHTT CaM bind = inhibitors of human mutant huntingtin-calmodulin interaction. inhibition, % at 15 µM. AlphaScreen His-mHTT/GST-CaM binding, luminescence. 190,000 tested, 3.6% active. P42858
# Numbers stand for hits; - = inactive; . = no result shown. Many of the other results were omitted from the sample, so hits are more common in it than they were. Rule as the data show it: active = inhibition above about 50%; inactive = the rest.
SMILES,Pf apPOL inh,mHTT CaM bind
COc1cc(/C=C2\CC/C(=C\c3ccc(O)c(OC)c3)C2=O)ccc1O,-,61
CCn1c(C)c(CN2CCC(C(=O)NCCCOC(C)C)CC2)c2ccccc21,-,-
Oc1ccccc1C1OC2CCCCC2C2=CCCCC21 (centres undefined),-,-
COc1cc(C=C2SC(=S)N(CC(=O)O)C2=O)ccc1O,-,-
Cc1ccc(S(=O)(=O)N2CCC(=O)N([C@H](COCc3cccc(C)c3)Cc3ccccc3)CC2)cc1,-,-
COc1ccc2nc(C=C3Oc4cc(O)ccc4C3=O)ccc2c1,-,-
N#Cc1c(C(F)(F)F)cc(-c2ccccc2)nc1SC(CCC1CC1)c1ccccc1 (centres undefined),.,-
COc1cccc(C(=O)Nc2c3c(nn2-c2ccccc2C)CSC3)c1,-,-
COc1ccc(NC(=O)N2CCc3cn(C)c4cccc(c34)C2)c(OC)c1,-,75
Cc1ccc(NC(=O)Nc2ccc(CC(N)=O)cc2)cc1C,-,-
CCOC(=O)c1ccccc1NC(=O)N1CC2CCCN2c2ccccc21 (centres undefined),-,68.3
O=C(c1nccc2ccccc12)N1CCc2c(nc3cc[nH]n3c2=O)C1,-,-
CCOC(=O)N1CCN(C(=O)CCc2csc(NC(=O)c3ccc(F)cc3)n2)CC1,-,-
N#CC1=C(N)Oc2c(c(=O)[nH]c3ccccc23)C1c1ccc(F)c(F)c1 (centres undefined),-,-
COc1ccc(C(=O)CSc2nnc(-c3ccco3)c(-c3ccco3)n2)cc1,-,95
Cc1cc(C)cc(N=C2NC(=O)/C(=C/c3ccco3)S2)c1,-,79
COCCn1cc2c3c(cccc31)CN(C(=O)c1cc(Cl)ccc1OC)CC2,-,70.8
O=C(NCc1ccccn1)c1ccc2c(c1)nc1n2CCCCC1,-,-
CCOc1cccc2nnc(NC(=O)c3ccc(C(F)(F)F)cc3)n12,-,-
Cc1ccc(C)c(CN2C(=O)NC3(CCN(C(=O)Cc4ccccc4Cl)CC3)C2=O)c1,-,-
COCCN1C(=O)c2ccccc2C(C(=O)Nc2cnc3ccccc3c2)C1c1ccc(F)cc1 (centres undefined),-,-
Cn1ncc(N2CCC(C(=O)NCc3cc(F)cc(F)c3)CC2)cc1=O,-,-
Cc1ccccc1-n1nc2c(c1NC(=O)c1cccc(Cl)c1)CSC2,-,71
COc1ccc(C2=N/C(=C/c3cc(OC)c(OC)cc3OC)C(=O)O2)c(Cl)c1,-,-
CCOc1ccc(N2CC(c3nnc(NC(=O)c4ccccc4)o3)CC2=O)cc1 (centres undefined),-,82.3
SMILES,Pf apPOL inh,mHTT CaM bind
COc1ccc(-c2noc(C3CCN(CC(=O)Nc4ccccc4C)CC3)n2)cc1,-,66
COc1ccc([C@H]2C[C@@H](O)[C@H](n3cc(-c4ccc(F)cc4)nn3)CN2CC2CCCCC2)cc1,-,-
CC1(C)C(C=C(Cl)Cl)C1C(=O)Nc1ccc([N+](=O)[O-])cc1 (centres undefined),-,99
Cn1ccc2c(N(Cc3ccccc3)Cc3ccccc3)cc3c(c21)C1CCC3O1 (centres undefined),-,-
CCN(CC)C(=O)CNC(=O)c1nn(-c2ccc(OC)c(OC)c2)c(=O)c2ccccc12,-,-
CCc1ccc(CNC(=O)C2CCN(c3cncnc3N3CCCC3)CC2)cc1,-,-
COCCC1CCN(C(=O)c2ccccc2OC)CC1,-,-
CC1CCC2(CC1)SCC(=O)N2c1ccc(Br)cc1 (centres undefined),-,-
O=[N+]([O-])c1ccc(O)c(C=Nc2cc(-c3ccccc3)ccc2O)c1,-,-
Cc1nc2c(C(=O)NCCc3ccccc3)cnn2c(C)c1Cc1ccc(Cl)cc1,-,-
O[C@H]1CN(Cc2cccs2)[C@@H](c2ccccc2)C[C@@H]1n1cc(C2CC2)nn1,-,-
COc1ccc(Cl)cc1N(CC(=O)Nc1cccc([N+](=O)[O-])c1)S(C)(=O)=O,-,-
CCOc1ccc(C2N(c3ccc(Cl)cc3)C(=O)C3CCCN32)cc1OC (centres undefined),-,-
Cc1cc(C)cc(NC(=O)Cc2nc(-c3ccccn3)n[nH]2)c1,-,78.4
CC1=CC(=O)C(C(C)C)=CC1=NS(=O)(=O)c1ccc([N+](=O)[O-])cc1,-,-
Cc1ccc(OCC(=O)N2CCN(c3nc(CN4CCCCC4)cs3)CC2)cc1,-,-
COCCN1CCC(CNS(=O)(=O)c2ccc(OCC(C)C)cc2)CC1,-,-
COc1cc(/C=C/c2nc(-c3ccccc3O)n(-c3ccccc3)n2)ccc1O,-,88
COc1ccc(NC(=O)c2ncn[nH]2)c([N+](=O)[O-])c1,-,100.0
COc1ccc(-n2c(C)ccc2C)c(N)c1,-,54
O=C(c1ccc(C(F)(F)F)cc1)N1CCC(n2c(-c3ccoc3)nc3cccnc32)C1 (centres undefined),-,86.1
CCOc1cccc(C2CC(c3cccc(OC)c3)=NC3(CCN(C(C)C)CC3)N2)c1O (centres undefined),-,-
CC(C)Oc1ccc(CNC(=O)CCC(=O)N2CCCn3nc(-c4cccn4C)cc32)cc1,-,-
CCOC(=O)CC[C@H]1CC[C@]2(CCCN(Cc3ccc(Cl)cc3)C2)O1,-,-
Cc1ccc2c(c1Br)C(=Nc1ccc(F)cc1)C(=O)N2,-,-
SMILES,Pf apPOL inh,mHTT CaM bind
COc1ccc(-c2cc3n(n2)CCCN(Cc2ccccc2C)C3)cc1OC,-,73
CN(C)CCCNC(=O)c1cc2c(n1C)CCN(Cc1ccc(F)cc1)C2,-,96
CSc1ccc(CNC(=O)CC2CCN(C(=O)C3CCCCC3)CC2)cc1,-,-
Oc1c(CN2CCCCC2)cc(Cl)c2cccnc12,-,100
COc1cc(OC)c(C2C(C#N)=C(N)SC(N)=C2C#N)cc1OC,.,71
COc1cccc(-c2noc(C3CCCN3C(=O)Nc3cccc(Cl)c3)n2)c1 (centres undefined),-,-
O=c1nc2oc3ccccc3cc-2c2ccccc12,.,-
O=C(NCc1ccc(-c2csnn2)cc1)Nc1ccc(Cl)cc1,-,.
COc1ccc(-c2csc(Nc3ccc(N(C)C)cc3)n2)cc1,-,89
O=C(CSc1nnc2c(n1)[nH]c1ccccc12)Nc1ccccc1,-,-
Cn1ccc(-c2ccccc2)n1,-,-
CCc1onc(C)c1C1CCCN1C(=O)NCc1ccc(F)cc1 (centres undefined),-,-
N#CC1=C(N)OC(c2ccccc2)=C(n2cnc([N+](=O)[O-])c2)C1c1cccnc1 (centres undefined),-,-
COC(=O)N1C/C=C\C(c2ccc(OC)cc2)N(Cc2ccc(F)cc2)C(=O)C1 (centres undefined),-,-
Cc1ccc([C@H]2C[C@@H](n3cc(C4CC4)nn3)[C@H](O)CN2CC2CCCCC2)cc1,-,-
CCOc1ccc(C2Oc3c(cc(Br)cc3OC)C=C2[N+](=O)[O-])cc1OCC (centres undefined),-,62.0
O=C(NCc1csc(C2CCN(C(=O)c3cccs3)CC2)n1)C1CC1,-,-
Cc1ccc(NC(=O)c2nc3ccccc3[nH]c2=O)cc1,-,-
CCC(=O)N1CCc2cc(Br)cc(S(=O)(=O)Nc3cccnc3)c21,-,-
O=C(Nc1cccc(F)c1)c1cc(S(=O)(=O)NCc2ccccc2Cl)ccc1F,-,-
Cc1ccc(C)c(CNC(=O)C2CCCN(C(=O)c3ccccc3Cl)C2)c1 (centres undefined),-,-
Cc1cnc2c(ccc3c(C)c(C)cnc32)c1C,.,100
CC(C)NC(=O)c1ccccc1OCC1CCN(C(=O)C2CCC2)CC1,-,-
COc1ccc(C(=O)Oc2cc(C)[nH]c(=O)c2[N+](=O)[O-])cc1,-,97
CC1=C(C#N)C(=O)N(CCCO)C(=O)/C1=C\c1ccc(-c2cc(C)c(C)cc2[N+](=O)[O-])o1,-,79

# Assay outcomes deposited in PubChem BioAssay by University of Kansas High Throughput Screening Laboratory.
